Measurements reported in ChEMBL document CHEMBL1961873, “Compounds: GSK PKIS; Assays: Nanosyn kinase panel” (2012).

Assays:
[1] = target: T1, Tyrosine-protein kinase ITK/TSK (Homo sapiens) (UniProt Q08881); settings: at 1 µM;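 further: values are mean percent inhibition of ITK from the GSK PKIS screen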
T1 sequence (whole entry): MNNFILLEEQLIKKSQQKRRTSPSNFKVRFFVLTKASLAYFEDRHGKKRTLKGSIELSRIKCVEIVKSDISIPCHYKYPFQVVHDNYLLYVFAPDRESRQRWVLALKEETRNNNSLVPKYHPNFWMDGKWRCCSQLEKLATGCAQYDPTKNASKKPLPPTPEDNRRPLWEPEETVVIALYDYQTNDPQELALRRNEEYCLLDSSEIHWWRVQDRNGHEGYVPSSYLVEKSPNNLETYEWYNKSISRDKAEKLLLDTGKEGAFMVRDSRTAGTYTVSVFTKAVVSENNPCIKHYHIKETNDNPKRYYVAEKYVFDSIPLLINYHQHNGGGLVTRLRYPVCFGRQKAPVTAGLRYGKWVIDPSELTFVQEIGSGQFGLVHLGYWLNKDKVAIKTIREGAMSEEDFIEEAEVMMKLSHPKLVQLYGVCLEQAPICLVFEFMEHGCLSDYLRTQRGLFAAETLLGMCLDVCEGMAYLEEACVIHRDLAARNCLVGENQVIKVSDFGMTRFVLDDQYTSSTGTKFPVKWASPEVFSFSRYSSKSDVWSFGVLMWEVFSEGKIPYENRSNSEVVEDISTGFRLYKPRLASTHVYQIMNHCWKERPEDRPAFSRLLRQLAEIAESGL

[2] = target: Tyrosine-protein kinase JAK1 (Homo sapiens) (UniProt P23458); settings: at 0.1 µM
Sequence of Tyrosine-protein kinase JAK1 (Homo sapiens) (P23458 whole entry): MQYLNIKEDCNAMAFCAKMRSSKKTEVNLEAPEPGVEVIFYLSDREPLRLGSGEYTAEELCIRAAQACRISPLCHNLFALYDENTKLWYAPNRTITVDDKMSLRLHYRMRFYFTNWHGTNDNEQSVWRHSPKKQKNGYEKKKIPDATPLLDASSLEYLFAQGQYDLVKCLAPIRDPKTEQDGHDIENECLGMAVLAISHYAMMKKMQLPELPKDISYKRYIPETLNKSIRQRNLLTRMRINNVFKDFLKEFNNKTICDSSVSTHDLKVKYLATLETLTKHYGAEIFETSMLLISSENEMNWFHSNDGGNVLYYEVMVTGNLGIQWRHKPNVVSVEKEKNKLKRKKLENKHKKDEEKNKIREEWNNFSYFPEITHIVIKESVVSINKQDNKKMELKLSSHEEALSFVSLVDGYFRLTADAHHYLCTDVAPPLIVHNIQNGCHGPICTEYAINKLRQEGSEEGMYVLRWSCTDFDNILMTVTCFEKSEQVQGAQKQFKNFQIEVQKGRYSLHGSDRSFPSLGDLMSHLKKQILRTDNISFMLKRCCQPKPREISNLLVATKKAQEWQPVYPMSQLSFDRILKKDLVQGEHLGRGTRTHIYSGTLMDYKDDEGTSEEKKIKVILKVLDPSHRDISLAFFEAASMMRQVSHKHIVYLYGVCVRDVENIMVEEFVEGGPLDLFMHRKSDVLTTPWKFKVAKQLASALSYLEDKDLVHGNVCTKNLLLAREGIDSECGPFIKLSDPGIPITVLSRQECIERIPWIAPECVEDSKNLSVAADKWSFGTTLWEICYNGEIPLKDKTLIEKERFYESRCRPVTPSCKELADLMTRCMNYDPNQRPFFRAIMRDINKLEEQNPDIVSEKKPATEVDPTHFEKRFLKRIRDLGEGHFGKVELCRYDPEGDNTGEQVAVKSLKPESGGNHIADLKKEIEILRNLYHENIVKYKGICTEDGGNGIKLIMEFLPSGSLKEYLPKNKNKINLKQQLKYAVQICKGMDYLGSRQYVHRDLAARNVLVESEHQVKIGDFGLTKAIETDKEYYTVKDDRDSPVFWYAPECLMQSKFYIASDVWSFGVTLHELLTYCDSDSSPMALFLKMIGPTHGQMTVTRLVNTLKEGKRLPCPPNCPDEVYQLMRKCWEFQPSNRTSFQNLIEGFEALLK

[3] = target: Tyrosine-protein kinase JAK1 (Homo sapiens) (UniProt P23458); settings: at 1 µM
[4] = target: Tyrosine-protein kinase JAK2 (Homo sapiens) (UniProt O60674); settings: at 0.1 µM
[5] = target: Tyrosine-protein kinase JAK2 (Homo sapiens) (UniProt O60674); settings: at 1 µM
[6] = target: T2, Tyrosine-protein kinase JAK3 (Homo sapiens) (UniProt P52333); settings: at 0.1 µM
T2 sequence (whole entry): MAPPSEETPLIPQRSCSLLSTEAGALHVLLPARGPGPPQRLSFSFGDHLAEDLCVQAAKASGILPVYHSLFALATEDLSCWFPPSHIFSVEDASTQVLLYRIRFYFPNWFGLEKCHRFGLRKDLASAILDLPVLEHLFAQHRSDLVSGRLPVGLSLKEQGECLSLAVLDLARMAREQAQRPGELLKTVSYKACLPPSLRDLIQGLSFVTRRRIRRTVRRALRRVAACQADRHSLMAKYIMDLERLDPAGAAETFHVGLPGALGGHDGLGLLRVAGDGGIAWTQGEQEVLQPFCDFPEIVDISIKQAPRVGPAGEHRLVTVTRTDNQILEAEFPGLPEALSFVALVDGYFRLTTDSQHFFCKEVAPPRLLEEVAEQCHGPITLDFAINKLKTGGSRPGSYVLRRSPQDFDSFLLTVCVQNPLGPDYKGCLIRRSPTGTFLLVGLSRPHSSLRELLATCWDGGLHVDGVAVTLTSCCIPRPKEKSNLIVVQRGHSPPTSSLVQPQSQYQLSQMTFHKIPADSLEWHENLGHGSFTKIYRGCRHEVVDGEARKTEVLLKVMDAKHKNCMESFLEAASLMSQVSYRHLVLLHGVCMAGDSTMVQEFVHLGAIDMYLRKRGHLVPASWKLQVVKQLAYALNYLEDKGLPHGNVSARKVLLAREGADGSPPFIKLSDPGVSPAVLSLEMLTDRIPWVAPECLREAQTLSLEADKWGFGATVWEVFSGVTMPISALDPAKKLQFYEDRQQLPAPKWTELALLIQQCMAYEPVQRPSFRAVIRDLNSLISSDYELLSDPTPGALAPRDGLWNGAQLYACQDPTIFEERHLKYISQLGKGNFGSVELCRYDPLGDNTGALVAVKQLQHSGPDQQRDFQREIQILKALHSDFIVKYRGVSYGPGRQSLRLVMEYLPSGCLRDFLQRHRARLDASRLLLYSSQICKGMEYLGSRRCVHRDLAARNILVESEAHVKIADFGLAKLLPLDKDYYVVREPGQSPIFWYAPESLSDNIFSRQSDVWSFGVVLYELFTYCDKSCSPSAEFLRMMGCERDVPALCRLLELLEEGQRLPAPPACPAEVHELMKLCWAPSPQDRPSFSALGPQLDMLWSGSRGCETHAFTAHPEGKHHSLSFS

[7] = target: T2, Tyrosine-protein kinase JAK3 (Homo sapiens); settings: at 1 µM
[8] = target: Vascular endothelial growth factor receptor 2 (Homo sapiens) (UniProt P35968); settings: at 0.1 µM
Sequence of Vascular endothelial growth factor receptor 2 (Homo sapiens) (P35968 whole entry): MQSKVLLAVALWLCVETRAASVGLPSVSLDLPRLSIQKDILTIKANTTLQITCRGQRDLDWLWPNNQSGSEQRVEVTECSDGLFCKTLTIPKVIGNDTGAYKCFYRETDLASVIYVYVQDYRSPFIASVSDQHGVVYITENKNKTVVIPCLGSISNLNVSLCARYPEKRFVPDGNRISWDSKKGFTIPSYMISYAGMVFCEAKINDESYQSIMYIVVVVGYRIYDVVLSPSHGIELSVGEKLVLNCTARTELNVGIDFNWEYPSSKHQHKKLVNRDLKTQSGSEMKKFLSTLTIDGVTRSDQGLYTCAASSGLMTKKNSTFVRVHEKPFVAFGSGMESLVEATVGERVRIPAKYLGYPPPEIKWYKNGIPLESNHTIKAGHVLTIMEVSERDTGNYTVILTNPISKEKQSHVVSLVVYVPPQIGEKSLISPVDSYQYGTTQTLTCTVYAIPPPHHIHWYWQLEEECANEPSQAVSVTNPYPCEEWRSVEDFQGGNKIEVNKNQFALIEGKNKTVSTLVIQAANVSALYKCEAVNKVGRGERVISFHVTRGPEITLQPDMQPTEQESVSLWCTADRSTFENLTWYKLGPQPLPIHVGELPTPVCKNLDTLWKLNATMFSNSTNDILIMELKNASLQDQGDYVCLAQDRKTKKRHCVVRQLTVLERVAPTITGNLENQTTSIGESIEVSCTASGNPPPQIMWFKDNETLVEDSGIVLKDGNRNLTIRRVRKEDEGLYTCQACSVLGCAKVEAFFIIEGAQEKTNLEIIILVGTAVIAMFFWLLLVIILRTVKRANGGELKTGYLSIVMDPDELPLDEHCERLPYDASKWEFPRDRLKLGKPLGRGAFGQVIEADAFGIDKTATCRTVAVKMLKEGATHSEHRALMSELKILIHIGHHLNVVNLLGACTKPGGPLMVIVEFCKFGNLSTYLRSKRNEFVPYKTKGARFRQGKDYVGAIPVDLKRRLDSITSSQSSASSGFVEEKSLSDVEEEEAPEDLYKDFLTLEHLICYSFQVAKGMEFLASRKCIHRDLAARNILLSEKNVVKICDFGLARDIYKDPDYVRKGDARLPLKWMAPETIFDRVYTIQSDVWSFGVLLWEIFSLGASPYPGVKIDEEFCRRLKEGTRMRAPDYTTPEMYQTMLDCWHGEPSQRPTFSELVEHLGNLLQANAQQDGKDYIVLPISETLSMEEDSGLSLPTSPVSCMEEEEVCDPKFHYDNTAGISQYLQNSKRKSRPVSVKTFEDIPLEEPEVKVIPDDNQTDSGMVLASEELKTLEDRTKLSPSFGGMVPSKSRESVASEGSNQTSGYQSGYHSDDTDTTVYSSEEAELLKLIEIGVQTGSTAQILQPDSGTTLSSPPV

[9] = target: Vascular endothelial growth factor receptor 2 (Homo sapiens) (UniProt P35968); settings: at 1 µM
[10] = target: Mast/stem cell growth factor receptor Kit (Homo sapiens) (UniProt P10721); settings: at 0.1 µM
Sequence of Mast/stem cell growth factor receptor Kit (Homo sapiens) (P10721 whole entry): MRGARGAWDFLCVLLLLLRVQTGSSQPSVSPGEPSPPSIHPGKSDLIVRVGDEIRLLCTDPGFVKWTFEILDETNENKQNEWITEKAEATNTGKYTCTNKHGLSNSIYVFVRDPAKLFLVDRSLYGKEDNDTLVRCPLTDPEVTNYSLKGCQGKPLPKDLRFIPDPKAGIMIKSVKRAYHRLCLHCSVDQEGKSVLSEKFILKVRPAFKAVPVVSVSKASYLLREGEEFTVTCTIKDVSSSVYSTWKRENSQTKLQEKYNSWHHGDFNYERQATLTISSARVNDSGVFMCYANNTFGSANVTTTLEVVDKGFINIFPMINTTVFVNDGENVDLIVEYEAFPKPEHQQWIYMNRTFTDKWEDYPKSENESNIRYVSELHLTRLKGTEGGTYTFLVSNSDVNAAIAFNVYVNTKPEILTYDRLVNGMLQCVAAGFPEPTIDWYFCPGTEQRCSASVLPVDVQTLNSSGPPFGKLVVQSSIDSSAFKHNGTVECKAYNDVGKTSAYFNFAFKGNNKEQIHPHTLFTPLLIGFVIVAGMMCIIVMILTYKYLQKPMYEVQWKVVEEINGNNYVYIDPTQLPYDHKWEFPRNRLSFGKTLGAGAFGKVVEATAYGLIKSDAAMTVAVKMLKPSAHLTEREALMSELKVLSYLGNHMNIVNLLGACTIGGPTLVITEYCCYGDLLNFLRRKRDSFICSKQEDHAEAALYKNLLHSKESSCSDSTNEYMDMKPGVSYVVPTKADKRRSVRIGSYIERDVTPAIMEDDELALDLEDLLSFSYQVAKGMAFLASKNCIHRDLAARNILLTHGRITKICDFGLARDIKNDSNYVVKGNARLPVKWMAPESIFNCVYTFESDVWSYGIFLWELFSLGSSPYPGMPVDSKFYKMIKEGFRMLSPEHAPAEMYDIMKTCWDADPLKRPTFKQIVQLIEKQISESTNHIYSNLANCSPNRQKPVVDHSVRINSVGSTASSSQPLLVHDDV

[11] = target: Mast/stem cell growth factor receptor Kit (Homo sapiens) (UniProt P10721); settings: at 1 µM
[12] = system: Mast/stem cell growth factor receptor Kit (Homo sapiens), P10721 [D816V]; settings: at 0.1 µM
Sequence of Mast/stem cell growth factor receptor Kit (Homo sapiens), P10721 [D816V] (P10721 whole entry D816V): as the sequence (P10721 whole entry) above, with D816V counted along it

[13] = system: Mast/stem cell growth factor receptor Kit (Homo sapiens), P10721 [D816V]; settings: at 1 µM
[14] = system: Mast/stem cell growth factor receptor Kit (Homo sapiens), P10721 [T670I]; settings: at 0.1 µM
Sequence of Mast/stem cell growth factor receptor Kit (Homo sapiens), P10721 [T670I] (P10721 whole entry T670I): as the sequence (P10721 whole entry) above, with T670I counted along it

[15] = system: Mast/stem cell growth factor receptor Kit (Homo sapiens), P10721 [T670I]; settings: at 1 µM
[16] = system: Mast/stem cell growth factor receptor Kit (Homo sapiens), P10721 [V560G]; settings: at 0.1 µM
Sequence of Mast/stem cell growth factor receptor Kit (Homo sapiens), P10721 [V560G] (P10721 whole entry V560G): as the sequence (P10721 whole entry) above, with V560G counted along it

[17] = system: Mast/stem cell growth factor receptor Kit (Homo sapiens), P10721 [V560G]; settings: at 1 µM
[18] = target: Tyrosine-protein kinase Lck (Homo sapiens) (UniProt P06239); settings: at 0.1 µM
Sequence of Tyrosine-protein kinase Lck (Homo sapiens) (P06239 2-509 limits assumed): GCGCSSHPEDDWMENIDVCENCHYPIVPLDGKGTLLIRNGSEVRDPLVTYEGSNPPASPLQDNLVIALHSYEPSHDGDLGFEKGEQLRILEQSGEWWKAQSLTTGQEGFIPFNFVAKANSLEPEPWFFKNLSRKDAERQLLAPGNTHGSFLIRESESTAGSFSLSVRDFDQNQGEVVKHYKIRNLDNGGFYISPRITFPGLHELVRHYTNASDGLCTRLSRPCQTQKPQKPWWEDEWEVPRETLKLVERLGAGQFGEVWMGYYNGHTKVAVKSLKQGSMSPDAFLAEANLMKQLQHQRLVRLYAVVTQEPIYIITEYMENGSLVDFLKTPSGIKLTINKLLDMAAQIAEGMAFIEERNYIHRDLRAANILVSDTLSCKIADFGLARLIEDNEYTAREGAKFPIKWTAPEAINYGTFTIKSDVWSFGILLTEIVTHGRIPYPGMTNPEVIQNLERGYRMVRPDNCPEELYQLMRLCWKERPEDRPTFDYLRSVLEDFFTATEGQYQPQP

[19] = target: Tyrosine-protein kinase Lck (Homo sapiens) (UniProt P06239); settings: at 1 µM
[20] = target: Leukocyte tyrosine kinase receptor (Homo sapiens) (UniProt P29376); settings: at 0.1 µM
Sequence of Leukocyte tyrosine kinase receptor (Homo sapiens) (P29376 whole entry): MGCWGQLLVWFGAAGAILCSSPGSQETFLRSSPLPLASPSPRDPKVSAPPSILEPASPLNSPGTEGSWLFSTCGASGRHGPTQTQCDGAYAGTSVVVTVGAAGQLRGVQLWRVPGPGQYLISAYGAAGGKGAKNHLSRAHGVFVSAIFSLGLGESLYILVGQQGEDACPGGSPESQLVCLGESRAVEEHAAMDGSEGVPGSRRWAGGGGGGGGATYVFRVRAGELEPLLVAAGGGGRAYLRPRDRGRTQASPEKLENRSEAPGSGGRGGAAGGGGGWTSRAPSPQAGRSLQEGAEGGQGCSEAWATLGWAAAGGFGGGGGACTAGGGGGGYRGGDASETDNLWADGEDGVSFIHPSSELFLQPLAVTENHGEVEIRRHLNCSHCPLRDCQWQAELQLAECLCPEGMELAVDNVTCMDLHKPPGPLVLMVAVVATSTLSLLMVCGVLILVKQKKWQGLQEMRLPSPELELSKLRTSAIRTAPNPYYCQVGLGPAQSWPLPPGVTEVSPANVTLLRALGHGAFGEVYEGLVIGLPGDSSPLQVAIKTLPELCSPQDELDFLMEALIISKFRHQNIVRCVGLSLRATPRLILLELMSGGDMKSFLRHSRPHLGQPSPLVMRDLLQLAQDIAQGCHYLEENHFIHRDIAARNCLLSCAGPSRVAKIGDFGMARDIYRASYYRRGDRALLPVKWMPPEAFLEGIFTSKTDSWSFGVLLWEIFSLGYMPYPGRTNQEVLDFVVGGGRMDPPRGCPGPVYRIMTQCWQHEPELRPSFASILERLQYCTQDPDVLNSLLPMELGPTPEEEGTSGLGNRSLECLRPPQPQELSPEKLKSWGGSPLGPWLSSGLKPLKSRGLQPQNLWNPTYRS

SMILES | inhibition [1] | inhibition [2] | inhibition [3] | inhibition [4] | inhibition [5] | inhibition [6] | inhibition [7] | inhibition [8] | inhibition [9] | inhibition [10] | inhibition [11] | inhibition [12] | inhibition [13] | inhibition [14] | inhibition [15] | inhibition [16] | inhibition [17] | inhibition [18] | inhibition [19] | inhibition [20]
CN1CCC(n2cnc(-c3ccc(F)cc3)c2-c2ccnc(N)n2)CC1 | 6.65% | 1.99% | 8.12% | 0.06% | 0.49% | -0.36% | -2.05% | 3.28% | 10.8% | 1.87% | 9.51% | 5.49% | 7.78% | 4.69% | 3.03% | -0.68% | 3.94% | 2.45% | 13.7% | 2.54%
O=C(O[C@H]1CN[C@H](C#Cc2cc3ncnc(Nc4ccc(Cc5ccccc5)cc4)c3s2)C1)N1CCOCC1 | 0.7% | 0.98% | 1.8% | -0.09% | -0.66% | -2.28% | -1.16% | -0.84% | 5.75% | 2.78% | 3.44% | 8.25% | 1.8% | 1.94% | 0.93% | -0.42% | -0.08% | 2.19% | 8.13% | 1.17%
CCn1c(-c2nonc2N)nc2cnc(Oc3cccc(NC(=O)c4ccc(N(C)C)cc4)c3)cc21 | 0.86% | 0.78% | 2.7% | 0.7% | 0.27% | -0.01% | -1.1% | 2.18% | 8.86% | 0.97% | 1.33% | 0.14% | -1.44% | 0.35% | -0.9% | -2.78% | 2.28% | -0.65% | 1.33% | 1.6%
Cc1ccc(O)cc1Nc1ccnc2cc(-c3ccccn3)ccc12 | 2.42% | 7.02% | 3.25% | 2.62% | 3.62% | -1.06% | 0.79% | 78.6% | 93.5% | 10.4% | 43.1% | 23.5% | 73.7% | 4.94% | 3.09% | 3.25% | 41.2% | 33.6% | 76.6% | 10.9%
CCN(CC)S(=O)(=O)c1ccc(OC)c(Nc2ncc(-c3ccccc3)o2)c1 | 2.62% | 1.87% | 0.33% | 0.36% | 1.73% | -0.47% | 2.16% | 31.3% | 68% | 33.5% | 87.8% | 3.78% | 6.46% | 3.41% | 48.3% | 7.63% | 13.6% | 4.39% | 24.8% | -0.3%
CCOc1ccc2c(-c3ccnc(Nc4cccc(C(F)(F)F)c4)n3)cnn2n1 | 4.47% | 1.9% | 5.28% | 0.91% | 0.53% | -1.95% | -0.21% | 4.26% | 7.57% | 3.18% | 17.8% | 0.23% | 2.91% | 1.24% | 3.49% | -1.27% | 0.29% | 2.98% | 7.3% | 2.51%
COc1cc(N2CCN(C(C)C)CC2)ccc1Nc1nc(Nc2ccc(F)cc2C(N)=O)c2cc[nH]c2n1 | 5.47% | 3.68% | 2.03% | 2.05% | 2.59% | 0.12% | 11.6% | 4.96% | 15.3% | -0.57% | 4.94% | -1.16% | 2.56% | -2.37% | -1.31% | -1.89% | -1.36% | 2.34% | 4.79% | 93.5%
COc1ccc(-c2nn3ncccc3c2-c2ccnc(Nc3ccc4c(c3)OCCO4)n2)cc1 | 0.71% | 1.48% | 1.48% | -0.19% | -0.78% | -1.66% | -0.04% | 11.3% | 64% | 40.5% | 85.2% | -1.73% | 0.8% | 3.74% | 34.7% | 9.03% | 61.7% | 34.8% | 66.8% | 3.69%
Cc1ccc2c(-c3ccnc(Nc4ccccc4)n3)c(-c3ccc(F)cc3)nn2n1 | 2.3% | 3.23% | -5.84% | 1.55% | 2.93% | -0.48% | 2.61% | 21% | 64% | 23.8% | 75.7% | 1.56% | -0.04% | 0.33% | 3.98% | 1.13% | 27.9% | 15.8% | 56.9% | 2.45%
COC(=O)Nc1nc2ccc(Oc3ccc(NC(=O)Nc4cccc(Cl)c4)cc3)cc2[nH]1 | 0.42% | 0.77% | 4.07% | 0.38% | -0.26% | -0.87% | -0.3% | 32.4% | 62.5% | 72.9% | 90.8% | -0.72% | -1.6% | 22.5% | 57.1% | 69.5% | 91.2% | 2.47% | 9.47% | 2.31%
CS(=O)(=O)CCNCc1coc(-c2ccc3ncnc(Nc4ccc(OCc5ccccc5)cc4)c3c2)c1 | 1.57% | -1.63% | 0.69% | 1.12% | 1.93% | -1.53% | 0.54% | 4.63% | 7.45% | -0.21% | 8.33% | 0.03% | 1.72% | 2.17% | 3.24% | 0.76% | 2.94% | 3.8% | 14.4% | 4.91%
c1ccc(COc2ccc(Nc3ncnc4ccc(-c5ccco5)cc34)cc2)cc1 | 0.76% | 4% | 2.21% | 0.1% | -0.74% | -2.56% | -0.1% | 0.23% | -0.38% | 0.2% | -0.06% | -2.23% | -0.29% | 0.67% | -1.15% | 2.08% | 1.66% | 0.84% | 4.49% | 0.59%
CCn1c(-c2nonc2N)nc2c(C#CC(C)(C)O)nc(OC[C@H](N)c3ccccc3)cc21 | 1.49% | 1.86% | -0.29% | -0.06% | 1.71% | -2% | -0.34% | 59.6% | 96.1% | 3.94% | 1.58% | 1.78% | 10% | 0.36% | 0.72% | 3.28% | -0.5% | 2.85% | 3.65% | 5.32%
